CHX counter: counter-screen for Shiga toxin inhibitors: cycloheximide protein synthesis inhibition | cell reporter, cycloheximide protein synthesis inhibition counterscreen | max response, % | 300,000 compounds, 12% hits | AID 2314; in the data active = max response mostly above about 13%, no sharp cut-off; inactive = mostly below about 14%; also: read at 38.3 µM for the half of the compounds with a filed dose; 0% is about no effect
Shiga toxin inh: inhibitors of Shiga toxin in Vero cells. inhibition, % at 38.7 µM. Vero cells, Shiga toxin protein synthesis inhibition reporter. 290,000 compounds, 9.2% hits; in the data active = inhibition mostly above about 28%, no sharp cut-off; inactive = mostly below about 43%; also: 0% is about no effect
NS1 function inh: inhibitors of influenza NS1 protein function. Potency, µM (top dose mostly 46.1 µM), for inactives: at the highest dose activity, positive = more growth. 270,000 compounds, 0.4% hits; also: potency is read from the fitted curve at half-maximal effect; actives are rising curves; nearly all actives have a fitted effect of over 50% in size
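In this qHTS, NS1 from influenza A is expressed in budding yeast, where it slows growth. Cells are switched from glucose to 2% galactose medium (pH 6.0, -URA), treated with compound, and growth recovery is read at OD600.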
SARS PLpro yeast: blocks SARS-CoV papain-like protease in a yeast assay; S. cerevisiae expressing SARS-CoV PLpro, growth rescue; Potency, µM (highest dose often 32.9 µM), for the others: at the highest dose activity, positive = growth rescue, most hits filed as activators; 330,000 compounds, 0.19% hits; AID 485353; also: potency is read from the fitted curve at half-maximal effect; 0% is about no effect; nearly all actives have a fitted effect of over 55% in size
* = called active by the depositor; ? = inconclusive; . = not tested or not shown; + = active, no number. An excerpt weighted towards active compounds, which were near 12% of everything screened. Unless noted, calls follow the shape of the full dose curve.

SMILES	CHX counter	Shiga toxin inh	NS1 function inh	SARS PLpro yeast
O=C1NN(c2cccc(Br)c2)C(=O)/C1=C\c1ccc(O)cc1	-6	-2	-8%	-1%
O=C(Nc1ccccc1)/C(=C/c1ccccc1)NC(=O)c1ccco1	8	-4	.	-1%
COc1ccc(C2=NOC(C(=O)NCc3cccs3)C2)cc1 (stereo not given)	18*	32	-7%	5%
COc1ccccc1CN1CCNC(=O)C1CC(=O)N(C)Cc1cnccn1 (stereo not given)	9	-10	-3%	0%
COCCN(CCOC)c1ncnc2c1cnn2-c1ccc(Cl)cc1	60*	76*	-59%	-13%
O=C1/C(=C/c2cccs2)SC(=S)N1c1cccc(O)c1	26*	61	2%	0%
O=C(CCc1ccccc1)Nc1ccccc1	-2	27	1%	0%
COc1ccc(CNC(=O)C/C(C)=N/NC(=O)c2cc(OC)cc(OC)c2)cc1	-3	-7	3%	-4%
CC(=O)Oc1ccc2occ(C(=O)c3cccs3)c2c1	37*	67*	-122%	-9%
CCOc1cc(CNc2ncnc3nc[nH]c23)ccc1OC	-2	-5	-33%	5%
Cc1csc(SCC(=O)Nc2ccccc2C)n1	.	.	.	-8%
ClC(Cl)c1nnc(-c2ccccc2)c(-c2c[nH]c3ccccc23)n1	12	+	-18%	-2%
C=CCNCC(=O)NN=C(c1ccccc1)c1ccccc1	3	-3	-3%	0%
COc1cc(-c2nnc(SCC(=O)c3cc(C)n(CC4CCCO4)c3C)o2)cc(OC)c1OC (stereo not given)	64*	+	3%	-3%
Cc1ccc(NC(=O)COc2ccccc2CNC(C)(C)CC(C)(C)C)cc1	-1	-11	-10%	2%
COC(=O)[C@H](CC(C)C)NC(=O)c1cc2c(cn1)[nH]c1ccccc12	-2	-5	-4%	2%
O=C(OCc1nc2ccccc2s1)c1cccc(S(=O)(=O)N2CCOCC2)c1	37*	108*	-11%	3%
Cn1nccc1C(=O)Nc1ccc2c(c1)OCO2	28*	107*	11%	-2%
O=C1C2C3C=CC(C2C(=O)N1C1CCCCC1)C1C2C(=O)N(C4CCCCC4)C(=O)C2C31 (stereo not given)	-3	-13	-3%	-3%
O=C(COc1ccc(S(=O)(=O)Nc2ccccc2)cc1)NCc1ccncc1	9	15	6%	5%
CC(=O)Nc1cccc(NC(=O)CSc2nc3c(=O)n(C)c(=O)n(C)c3n2C)c1	.	.	.	6%
CCOC(=O)Nc1nc(-c2ccc(F)cc2F)cs1	55*	12*	-18%	-24%
CCO[C@H]1OC(C(=O)Nc2ccccc2)=C[C@@H](C)[C@@H]1CCCO	11*	6	4%	-1%
O=C(CN1C(=O)NC2(CCc3ccccc32)C1=O)c1ccc2c(c1)OCCO2 (stereo not given)	23	70*	-5%	4%
CC(NC(=O)/C=C/c1ccco1)c1nc2ccccc2n1Cc1cccc(Cl)c1 (stereo not given)	54*	67*	12%	-4%
SMILES	CHX counter	Shiga toxin inh	NS1 function inh	SARS PLpro yeast
Cc1cccc(C(=O)Nc2nnc(S(=O)(=O)N3CCC(C)CC3)s2)c1	-9	-2	3%	-6%
Cc1ccc(SCCc2ccc(C)nc2)cc1	22*	+	-8%	-8%
CCOC(=O)[C@H]1[C@H]2COc3ccc(Br)cc3[C@@H]2N2C(=O)CN(Cc3ccc(Cl)cc3)C(=O)[C@@]12C	.	.	.	-5%
CCN(CC(=O)Nc1c(F)cccc1F)C(=O)CNC(=O)c1cccs1	.	.	.	10%
O=C(CSc1ccc(-c2ccco2)nn1)N1CCCCC1	61*	62*	.	-4%
CC(c1ccccc1)C(CC(=O)O)C(=O)Nc1ccc(Cl)c(Cl)c1 (stereo not given)	-2	.	?	4%
CCc1ccc(C(=O)CSc2n[nH]c(C)n2)cc1	44*	111*	-13%	-17%
O=C(Nc1nc2c(s1)CCCC2)c1ccc2ncsc2c1	41*	67*	-77%	-24%
CC(=O)c1cccc(NC(=O)NNC(=O)c2ccc(-c3ccccc3)cc2)c1	1	-6	13%	10%
CCOC(=O)c1ccc2nc(NC(=O)c3ccco3)sc2c1	27*	35*	-24%	-75%
CCOC(=O)c1sc(N)c(C(=O)OCC)c1C	51*	81*	-30%	-3%
CN(C)/C=C/C(=O)c1ccc(Cl)cc1Cl	17	11	5%	-1%
CC(=O)c1cccc(OCc2cc(C(=O)N(C)Cc3cnccn3)no2)c1	51*	88*	9%	-1%
O=C(c1cn(-c2ccc(Cl)c(Cl)c2)nn1)C1CC1	37*	51*	.	-1%
CCCSCCCNC(=O)CN1C(=O)COc2ccc(S(=O)(=O)N3CCCC3)cc21	8	7	-1%	1%
CCn1nnnc1SCC(=O)c1ccc(C)cc1	38*	121*	1%	-8%
Cc1cccc(NC(=O)Nc2cc(C)cc(C)n2)c1	65*	148*	0%	1%
